# In PubChem BioAssay (NCI):
# This is part of a sample that, as a whole, favours compounds with a hit. Of some 79,000 tested, about 15% had one in any assay. The source made the active and inactive calls. Cut-off read from the data, not from the text of the source: active = growth inhibition above about 70%; inactive = the rest.
# Assay: NCI Yeast Anticancer Drug Screen. Data for the cln2 rad14 strain (AID 165);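 note: 0% = growth equal to vehicle treated cultures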
# Settings: S. cerevisiae cln2 rad14 strain, at 50.0 µM (retest, dose inferred, filed as 5.0), hits give high values
# Method in brief: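 Relative to vehicle controls, growth inhibition of compound-treated cln2 rad14 yeast was recorded.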
row,SMILES,growth inhibition
1,O=C1CCC(Cc2ccc(C(F)(F)F)cc2)C(=O)N1 (stereo unspecified),5% (inactive)
2,Oc1cc(O)c2c(c1)OC(c1ccc(O)c(O)c1)C(OC1(c3cc(O)c(O)c(O)c3)Oc3cc(O)cc(O)c3C(O)C1O)C2 (stereo unspecified),4% (inactive)
3,Cc1cccc(N=Nc2ccc(O)cc2)c1,98% (active)
4,Cc1c2c(c(C)c3c4c(oc13)CCCC4)C=NCC2,26% (inactive)
5,CCOC(=O)C(=CCC1NCCc2c1[nH]c1ccccc21)C(=O)OCC (stereo unspecified),59% (inactive)
6,CCOC(=O)C1=C(c2ccccc2)SC(c2ccccc2)N(C(C)C)C1=O (stereo unspecified),63% (inactive)
7,CN(C)CCCNc1cc(/C=C/c2ccc([N+](=O)[O-])cc2)nc2ccccc12,64% (inactive)
8,CC(CN(C)C)C(=O)c1cn(C)c2ccccc12 (stereo unspecified),4% (inactive)
9,Nc1ccccc1/C=C/c1c[nH]c2ccccc12,98% (active)
10,Cc1c(CNc2ccc(Cl)c(Cl)c2Cl)cnc2nc(N)nc(N)c12,60% (inactive)
11,O=C(c1cccs1)N(C(=S)N1CCN(c2ccccn2)CC1)c1ccccc1,10% (inactive)
12,COc1ccccc1/C=C1\NC(=S)N(/C=C2\C(=O)Oc3ccccc3C2=O)C1=O,47% (inactive)
13,Cc1cc(O)c(C)c(C)c1N=Nc1ccccc1,-81% (inactive)
14,O=S1CCS(=O)C1c1ccccc1 (stereo unspecified),8% (inactive)
15,Cc1ccc2nc(-c3ccc(N)cc3)sc2c1,-6% (inactive)
16,CC1OC(OC2C(Oc3c(-c4ccc(O)c(O)c4O)oc4cc(O)ccc4c3=O)OC(CO)C(O)C2O)C(O)C(O)C1O (stereo unspecified),0% (inactive)
17,O=C(OCc1ccccc1CN1CCOCC1)c1cccc(Br)c1,-3% (inactive)
18,C=CCOCC(C)OC(=O)C(C)C (stereo unspecified),-62% (inactive)
19,CC(C)(C)OC(=O)N[C@H]1CC2(C=C(Cl)C(=O)C(Cl)=C2)OC1=O,31% (inactive)
20,CC(Nc1ccc(Cl)c(Cl)c1)c1ccncc1 (stereo unspecified),98% (active)
21,COc1ccccc1/C=C(\NC(=O)c1ccccc1)c1nc2ccccc2[nH]1,74% (active)
22,CCCCCCC(O)(CCCCCC)CCCCCC,-41% (inactive)

# Same assay, conditions: S. cerevisiae cln2 rad14 strain, at 50.0 µM, hits give high values
row,SMILES,growth inhibition
1,Clc1cc2n[nH]nc2c(Cl)c1Cl,88.7% (active)
2,NSc1ccc(N)s1,36.9% (inactive)
3,O=C1C2=C(CCCC2)C(=O)C(Cl)C1Cl (stereo unspecified),99.1% (active)
4,O=C(COc1ccc2ccccc2c1)NC1c2ccccc2Oc2ccccc21,12% (inactive)
5,COc1ccc(-c2cc(-c3ccco3)c(C#N)c(=S)n2C2OC(CO)C(O)C(O)C2O)cc1 (stereo unspecified),30.1% (inactive)
6,Clc1cccc(Cl)c1C(Nc1nncs1)Nc1nncs1,72.9% (active)
7,COC([C@@H](OC(=O)c1ccccc1)[C@H](OC(=O)c1ccccc1)C(O)COC(=O)c1ccccc1)n1cc(C)c(=O)[nH]c1=O (stereo partly specified),53.5% (inactive)
8,C1=C(c2c(-c3ccccc3)[nH]c3ccccc23)Cc2ccccc21,30.2% (inactive)
9,CC12C(=O)OC(=O)C1C1c3ccccc3C2c2ccccc21 (stereo unspecified),86.8% (active)
10,O=C(N/C(=C\c1ccc(/C=C(\NC(=O)c2ccccc2)c2nc3ccccc3s2)cc1)c1nc2ccccc2s1)c1ccccc1,84.7% (active)
11,COS(=O)c1cc(Cl)cc(Cl)c1OC(=O)CSSCC(=O)Oc1c(Cl)cc(Cl)cc1S(=O)OC (stereo unspecified),99.3% (active)
12,COc1cc2c3c(c4ccc(OC)c(OC)c4c2cc1OC)CN1CCC[C@@H]1C3,91.2% (active)
13,N#CSC#CCCC#CSC#N,92.9% (active)
14,Nc1nc(-c2ccc(Cl)cc2)c(N=Nc2ccc(Br)cc2)s1,95.4% (active)
15,CC(=O)C(C(C)=O)C1C=CC=CC=C1,80% (active)
16,CCCCN(C(=O)c1ccccc1)C1CCC(=O)c2[nH]c3ccccc3c21 (stereo unspecified),83.5% (active)
17,S=C(Nc1ccc(Cl)c(Cl)c1)N1c2ccccc2-n2cccc2C1c1cccnc1 (stereo unspecified),84.7% (active)
18,O=C1CCC(Cc2ccc(C(F)(F)F)cc2)C(=O)N1 (stereo unspecified),-42.7% (inactive)
19,Oc1cc(O)c2c(c1)OC(c1ccc(O)c(O)c1)C(OC1(c3cc(O)c(O)c(O)c3)Oc3cc(O)cc(O)c3C(O)C1O)C2 (stereo unspecified),-9.25% (inactive)
20,Cc1cccc(N=Nc2ccc(O)cc2)c1,98.6% (active)

row,SMILES,growth inhibition
1,Cc1c2c(c(C)c3c4c(oc13)CCCC4)C=NCC2,29.2% (inactive)
2,CCOC(=O)C(=CCC1NCCc2c1[nH]c1ccccc21)C(=O)OCC (stereo unspecified),92.2% (active)
3,CCOC(=O)C1=C(c2ccccc2)SC(c2ccccc2)N(C(C)C)C1=O (stereo unspecified),83.6% (active)
4,CN(C)CCCNc1cc(/C=C/c2ccc([N+](=O)[O-])cc2)nc2ccccc12,39.1% (inactive)
5,CC(CN(C)C)C(=O)c1cn(C)c2ccccc12 (stereo unspecified),12.6% (inactive)
6,Nc1ccccc1/C=C/c1c[nH]c2ccccc12,95.6% (active)
7,Cc1c(CNc2ccc(Cl)c(Cl)c2Cl)cnc2nc(N)nc(N)c12,43.4% (inactive)
8,O=C(c1cccs1)N(C(=S)N1CCN(c2ccccn2)CC1)c1ccccc1,20.8% (inactive)
9,COc1ccccc1/C=C1\NC(=S)N(/C=C2\C(=O)Oc3ccccc3C2=O)C1=O,64.7% (inactive)
10,Cc1cc(O)c(C)c(C)c1N=Nc1ccccc1,16.8% (inactive)
11,O=S1CCS(=O)C1c1ccccc1 (stereo unspecified),-11.1% (inactive)
12,Cc1ccc2nc(-c3ccc(N)cc3)sc2c1,15% (inactive)
13,CC1OC(OC2C(Oc3c(-c4ccc(O)c(O)c4O)oc4cc(O)ccc4c3=O)OC(CO)C(O)C2O)C(O)C(O)C1O (stereo unspecified),-8.85% (inactive)
14,O=C(OCc1ccccc1CN1CCOCC1)c1cccc(Br)c1,-4.15% (inactive)
15,C=CCOCC(C)OC(=O)C(C)C (stereo unspecified),49% (inactive)
16,CC(C)(C)OC(=O)N[C@H]1CC2(C=C(Cl)C(=O)C(Cl)=C2)OC1=O,69.2% (inactive)
17,CC(Nc1ccc(Cl)c(Cl)c1)c1ccncc1 (stereo unspecified),83.9% (active)
18,COc1ccccc1/C=C(\NC(=O)c1ccccc1)c1nc2ccccc2[nH]1,95% (active)
19,CCCCCCC(O)(CCCCCC)CCCCCC,23.9% (inactive)
